Results as given in PubChem BioAssay.
Activity calls are given as the source filed them.

Experiments:
Albumin (Bos taurus) = Albumin (Bos taurus) (UniProt P02769); assay: compounds binding labelled BSA control protein – biochemical, small-molecule microarray, Alexa647 label, 635/667 nm fluorescence, artefact control for SMM control protein annotation, profiling panel (AID 1118); conditions: BSA-A647 binding, fluorescence 635 nm, higher = more signal;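 further: score merges 667 nm emission intensity and signal-to-noise per printed compound spot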
Albumin (Bos taurus), sequence (P02769 whole entry, looked up): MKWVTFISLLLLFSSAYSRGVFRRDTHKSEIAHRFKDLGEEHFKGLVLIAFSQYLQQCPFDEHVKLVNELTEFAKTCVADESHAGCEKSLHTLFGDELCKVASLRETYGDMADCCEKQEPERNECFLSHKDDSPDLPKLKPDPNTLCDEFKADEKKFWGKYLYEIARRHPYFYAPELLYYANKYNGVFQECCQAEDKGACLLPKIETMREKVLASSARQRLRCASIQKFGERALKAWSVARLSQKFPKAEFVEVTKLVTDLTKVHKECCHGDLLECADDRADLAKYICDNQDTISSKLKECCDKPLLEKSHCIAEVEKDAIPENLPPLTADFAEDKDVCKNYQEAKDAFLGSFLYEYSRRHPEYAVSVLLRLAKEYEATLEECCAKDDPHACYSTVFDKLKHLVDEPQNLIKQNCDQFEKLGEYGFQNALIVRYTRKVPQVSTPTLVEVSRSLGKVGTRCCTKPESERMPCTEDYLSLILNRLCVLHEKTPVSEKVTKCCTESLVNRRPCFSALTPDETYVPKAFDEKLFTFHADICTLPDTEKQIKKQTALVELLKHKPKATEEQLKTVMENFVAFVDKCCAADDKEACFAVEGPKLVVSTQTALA

[1] = probe aXIP binding to arrayed compounds – biochemical, NeuroSMM set, 635/667 nm fluorescence, primary screen (AID 1119); conditions: small-molecule microarray, higher = more signal, called active from +8 up or from −8 down;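 further: probe is the protein aXip251-270 applied at 1 µg/mL to compound-printed slides; binding of probe to printed compounds measured as 667 nm fluorescence plus signal to noise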
[2] = probe aNOTCH3 binding on compound microarray – biochemical, small-molecule microarray, 635/667 nm fluorescence, primary screen (AID 1120); conditions: higher = more signal;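 further: probe is a biotin-tagged antibody raised against NOTCH3 rather than NOTCH3 protein; score merges spot fluorescence near 667 nm with spot signal to noise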
[3] = probe aNOTCH2 binding on compound microarray – biochemical, small-molecule microarray, 635/667 nm fluorescence, primary screen (AID 1121); conditions: higher = more signal;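 further: score merges feature fluorescence read at 667 nm with its signal to noise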
[4] = molecular target: Carbonic anhydrase 2 (Homo sapiens) (UniProt P00918); assay: compounds binding carbonic anhydrase 2 – biochemical, small-molecule microarray, Alexa647-labelled CAII, profiling panel (AID 1122); conditions: CAII-A647 binding fluorescence, higher = more signal
[5] = COS7 lysate on small-molecule microarray, probe aHis, 635 nm (AID 1123); conditions: COS7 cell lysate, fluorescence, higher = more signal;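 further: z-score combines 667nm fluorescence intensity with signal-to-noise per printed compound spot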
[6] = probe aLAP1 signal on lysate-treated microarray – cell lysate, small-molecule microarray, COS7 lysate, primary screen (AID 1124); conditions: probe aLAP1, fluorescence, higher = more signal;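 further: lysate comes from COS7 cells expressing LAP1 and is applied at 0.3 µg/mL; score merges spot fluorescence near 667 nm with signal-to-noise over triplicate slides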
Sam68 (KHDRBS1) = assay: compounds binding KHDRBS1 protein – biochemical, small-molecule microarray, 635 nm fluorescence, primary screen (AID 1125); conditions: higher = more signal;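 further: score merges 667 nm channel intensity with signal to noise over triplicate slides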
[7] = tested on: Chordin-like protein 2 (CHRDL2); assay: compounds binding chordin-like 2 – biochemical, small-molecule microarray, 635 nm fluorescence, primary screen (AID 1126); conditions: fluorescence 635 nm, higher = more signal;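 further: printed compound slides probed with Chrdl2 protein at 4 µg/mL for 1 h at 4 C; score merges 667 nm emission intensity with signal to noise over three replicate slides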
[8] = molecular target: Concanavalin-A (Canavalia ensiformis) (UniProt P02866); assay: compounds binding concanavalin A lectin – biochemical, small-molecule microarray, Alexa647 label, 635 nm, artefact control for SMM control protein annotation, primary screen (AID 1127); conditions: ConA-A647 binding fluorescence, higher = more signal;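 further: z combines 667 nm emission intensity with signal-to-noise across three replicate slides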
Concanavalin-A (Canavalia ensiformis), sequence (P02866 whole entry, looked up): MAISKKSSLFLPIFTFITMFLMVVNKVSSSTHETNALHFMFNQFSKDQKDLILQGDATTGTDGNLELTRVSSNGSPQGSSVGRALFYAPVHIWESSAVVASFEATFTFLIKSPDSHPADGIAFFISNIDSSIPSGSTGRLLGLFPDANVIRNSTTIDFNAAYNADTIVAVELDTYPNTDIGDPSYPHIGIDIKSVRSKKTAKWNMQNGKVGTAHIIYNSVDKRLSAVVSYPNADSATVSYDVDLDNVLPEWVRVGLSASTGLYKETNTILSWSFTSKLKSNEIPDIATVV

SMILES	composite z-score (Albumin (Bos taurus))	composite Z-score [1]	composite z-score [2]	composite z-score [3]	composite z-score [4]	composite z-score [5]	composite z-score [6]	composite z-score (Sam68 (KHDRBS1))	composite z-score [7]	composite z-score [8]
COC(=O)[C@@]1(Cc2ccc(OC)cc2)[C@H]2c3cc(C(=O)N4CCCC4)n(Cc4ccc(OC(F)(F)F)cc4)c3C[C@H]2CN1C(=O)c1ccccc1	0.943	0.308 (inactive)	0.142	0.194	-0.0687	-0.0543	-0.347	-0.582	-0.818	1.01
COc1ccc(C(=O)Nc2cccc(CN3C(=O)[C@]4(O[C@H](CCn5cc([C@H](O)c6ccccc6)nn5)[C@@H]([Si](C)(C)c5ccc(OC)cc5)[C@@H]4C)c4ccccc43)c2)cc1	-0.215	-0.213 (inactive)	0.0916	-0.0986	0.169	0.18	-0.206	0.962	0.153	0.587
COCCOC(=O)N1C(=O)[C@@]2(c3cc(C#CC4=CCCCC4)ccc31)[C@H](c1ccc(O)cc1)N1[C@H](c3ccccc3)[C@H](c3ccccc3)OC(=O)[C@H]1[C@@H]2C(=O)NC[C@H](O)c1ccccc1	0.613	0.225 (inactive)	0.158	-0.148	0.27	1.68	1.02	1.3	0.642	0.935
CCOC(=O)C[C@H]1[C@H](OC(=O)c2cc3ccccc3oc2=O)[C@@H](NC(=O)c2ccc3ccccc3c2)c2cc(OCCCO)ccc2N1C(=O)Cc1ccc(OC)cc1	0.684	-0.0384 (inactive)	-0.0377	-0.0131	0.265	1.69	0.241	0.692	0.453	0.69
C=CCNC(=O)[C@H]1[C@@H]2C(=O)O[C@@H](c3ccccc3)[C@@H](c3ccccc3)N2[C@@H](c2ccc(OCCO)cc2)[C@]12C(=O)Nc1ccc(C#CCNC(N)=O)cc12	0.601	-0.262 (inactive)	0.103	-0.0624	0.587	0.261	-0.113	1.18	-0.269	1.1
CCCCNC(=O)c1ccc(C#C[Si](C(C)C)(C(C)C)C(C)C)c(OC(C)=O)c1	-0.154	0.168 (inactive)	0.089	-0.117	0.925	0.1	-0.18	0.823	1.33	0.94
COCCOC(=O)N1C(=O)[C@@]2(c3ccccc31)[C@H](c1ccccc1OCCO)N1[C@H](c3ccccc3)[C@H](c3ccccc3)OC(=O)[C@H]1[C@@H]2C(=O)N1CCCCCCC1	-0.0233	7.47 (inactive)	2.15	1.16	0.935	4.27	1.96	1.29	1.47	0.883
COCC1=C2[C@@H](CCc3ccccc3)OB(O)C[C@@H]2[C@@H]2C(=O)N(C)C(=O)[C@@H]2C1	0.229	0.289 (inactive)	-0.0918	-0.108	0.21	0.06	-0.179	0.106	0.5	-0.141
COCCCNC(=O)[C@@]1(Sc2ccc(C)cc2)CC(=O)N(C(C)C)[C@@H]1c1ccc(CO)cc1I	-0.622	0.525 (inactive)	0.0062	-0.164	0.763	1.4	0.427	0.462	-0.825	0.413
CC(C)(C)OC(=O)CC[C@]12N=C(c3ccc(OCCCO)cc3)O[C@H]1c1ccccc1N(Cc1ccccc1)C2=O	0.0468	2.86 (inactive)	0.0525	-0.0456	0.557	2.39	0.504	1.3	0.581	0.995
COC(=O)[C@@]1(Cc2ccc(F)cc2)[C@H]2c3cc(C(=O)N(C)C)n(Cc4ccc(O)c(OC)c4)c3C[C@H]2CN1C(=O)c1ccccc1	0.862	-0.136 (inactive)	0.416	-0.127	0.659	1.08	-0.0606	0.607	-0.109	0.862
